Laboratory results: PubChem BioAssay (NCI)
Compounds without any hit were thinned out: in the full panel of roughly 83,000, 20% have a hit.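 Single-dose data. Exposure time 48 hours. Values below 10 considered active.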 Unmarked numbers belong to inactive results. The source made the active and inactive calls.

Experiments:
Assay in all cases: NCI-60 one-dose screen, 48 h (100 = growth as untreated, 0 = no growth, -100 = all killed)
Details in all cases: 10 µM unless noted
[1] = system: DU-145 prostate
[2] = system: K-562 leukemia
[3] = system: MALME-3M melanoma
[4] = system: MDA-MB-231 breast
[5] = system: RXF 393 renal
[6] = system: SF-268 CNS
[7] = system: SF-295 CNS
[8] = system: SF-539 CNS
[9] = system: UACC-257 melanoma
[10] = system: M14 melanoma

| Compound | growth [1] | growth [2] | growth [3] | growth [4] | growth [5] | growth [6] | growth [7] | growth [8] | growth [9] | growth [10] |
| --- | --- | --- | --- | --- | --- | --- | --- | --- | --- | --- |
| COC(CC(F)F)c1cn(S(=O)(=O)c2ccc(C)cc2)c2ccccc12 (stereo not given) | 21.3% | 14.5% | 50.9% | 38.2% | 39.4% | 42% | 15% | 15.7% | 37.1% | 7.65% (active) |
| CCCC/C(CC)=N\NS(=O)(=O)c1ccc([N+](=O)[O-])cc1 | 97.2% | 95% | 101% | 96.2% | 110% | 100% | 108% | 101% | 88.7% | 101% |
| COC12C=C/C(=C(/C(=O)OCc3ccncc3)C(=O)CCCCCCCCC3(OC)C=C/C(=C(/C(=O)OCc4ccncc4)C(=O)CCCCCCCC1)O3)O2 | -60.7% (active) | -4.08% (active) | -67.7% (active) | 1.77% (active) | -82.7% (active) | -28% (active) | -23.8% (active) | -60.1% (active) | -29.6% (active) | -24.4% (active) |
| CCCCCCCCCCCCCCCCCCOc1ccccc1CC(=O)OCC[N+](C)(C)C | 36.1% | 18.6% | 26.9% | -2.29% (active) | -54% (active) | 15% | 45.8% | 21.3% | 22.3% | 6.22% (active) |
| CCCCNC(=O)Oc1ccc(/C(=C(/C)Cc2ccc(OC)cc2)c2ccc(OCCN3CCCC3)cc2)cc1 | 80.1% | -27.8% (active) | 58.8% | 69% | 57% | 71.8% | 69.7% | 86.1% | 43.1% | -64.6% (active) |
| O=C1c2ccc3c4c5ccc(c24)C(=O)N1CCCOCCCCOCCCNCc1ccc(cc1)CNCCCOCCCCOCCCN(C3=O)C5=O | 8.84% (active) | -19.3% (active) | -90.7% (active) | -11.7% (active) | 30.3% | 2.25% (active) | 91.5% | -85.7% (active) | -78.9% (active) | -85.3% (active) |
| C=CCOC(=O)Nc1cccn([C@H](Cc2ccccc2)C(=O)NCCC(C)C)c1=O | 110% | 110% | 103% | 101% | 110% | 106% | 94.5% | 109% | 102% | 121% |
| O=C(Nc1nc(-c2ccc(Cl)cc2)nc2c1sc(=S)n2-c1ccccc1)C(F)(F)F | 37.5% | 57.2% | 21.2% | 37.5% | 29% | 36.1% | 7.16% (active) | 8.63% (active) | 51.1% | 40.3% |
| NC(=O)c1c(NC(=O)c2ccc3ccccc3c2)sc2c1CCC(=O)C2 | 94.4% | 14.6% | 91.1% | 67.5% | 60.7% | 31.4% | 93.4% | 25.4% | 91.6% | 37.4% |
| O=C(/C=C/c1cn(-c2ccccc2)nc1-c1ccc(Cl)cc1)c1ccc(F)cc1 | 88.7% | 57.7% | 87.5% | 65.6% | 100% | 83.4% | 172% | 96.6% | 104% | 79.3% |
| COc1ccc(C2CC(c3ccc(Nc4nc(Nc5ccccc5)nc(Nc5ccccc5)n4)cc3)=NN2C(C)=O)cc1 (stereo not given) | 144% | 75.2% | 110% | 95.5% | -10.9% (active) | 139% | 99.5% | 121% | 88.4% | 107% |
| COc1ccc(-c2ccc(-c3ccc(C(=N)N)cc3)s2)cc1Cl | -87.5% (active) | -36.8% (active) | 57.5% | -60.7% (active) | 60.7% | 20% | -37.5% (active) | -59% (active) | 88.1% | 38.6% |
| Cn1ccnc1C(=O)/C=C/c1ccc(CC(=O)Nc2cc(C(F)(F)F)cc(C(F)(F)F)c2)cc1 | 73.4% | 61.6% | 77.9% | 78.1% | 56.2% | 64.9% | 84.3% | 67.1% | 72.8% | 80.5% |
| Nc1nc(N)c(-c2ccc(Cl)c(Cl)c2)c(CBr)n1 | 83.2% | 36.8% | 89% | 82.2% | 90.6% | 94% | 55.7% | 65.4% | 68.5% | 50.5% |
